Measured values from PubChem BioAssay (EPA / NIEHS).
Several values for one entry are separate records, joined by “and”; a condition that tells them apart may be missing. Equal entries are not always repeated. Inconclusive results are not listed. Some compounds were tested as several samples or in several runs, with calls that do not always agree. Activity calls are given as the source filed them. Rule for the calls, unless noted: active = hit-call score of the fitted dose curve at least 0.9, where 1 is the maximum; inactive = score below 0.9.

Experiments:
[1] = IUF_NPC2b_neuronal_migration_120hr: Leibniz Research Institute for Environmental Medicine (IUF) 120-hour Neural Progenitor Cell Migration Assay for Neuron Migration (NPC2b) (AID 2284300)
In short: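 TUBB3-positive neurons are imaged after 120 h of differentiation, and their mean distance from the sphere edge is normalised to radial glia migration. Single 0.3 mm fetal hNPC spheres on poly-D-lysine/laminin received 7 compound concentrations, ≤0.1% DMSO, refreshed at day 3.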

[2] = IUF_NPC4_neurite_length_120hr: Leibniz Research Institute for Environmental Medicine (IUF) 120-hour Neuronal Morphology Assay for Neurite Length (NPC4) (AID 2284302)
In short: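 Read-out is mean neurite length in µm of TUBB3-positive neurons, skeletonized from high-content fluorescence images after 120 h. Single 0.3 mm primary human neural progenitor spheres differentiated on poly-D-lysine/laminin under continuous compound exposure; DMSO was baseline.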

[3] = IUF_NPC5_oligodendrocyte_differentiation_120hr: Leibniz Research Institute for Environmental Medicine (IUF) 120-hour Oligodendrocyte Differentiation Assay (NPC5) (AID 2284304; active = hit-call score of the fitted dose curve at least 0.9, where 1 is the maximum;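 note: primary human fetal neural progenitor spheres plated to migrate and differentiate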)
In short: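 Oligodendrocyte differentiation scored as O4-positive cells, found by CNN image analysis, as percent of Hoechst-stained nuclei in the migration area. Scoring followed 5 days of exposure of plated hNPC neurospheres differentiating in DMEM/F12 N2 medium at 37C, with compound refreshed at day 3.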

[4] = IUF_NPC4_neurite_area_120hr: Leibniz Research Institute for Environmental Medicine (IUF) 120-hour Neuronal Morphology Assay for Neurite Area (NPC4) (AID 2284305; active = hit-call score of the fitted dose curve at least 0.9, where 1 is the maximum)
In short: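 Neurite area is read out as the mean pixel area, excluding nuclei, of skeletonized TUBB3-positive neurons imaged after 120 h. Primary human neural progenitor spheres differentiated on poly-D-lysine/laminin with compound present from day 0. Activity was referenced to DMSO controls.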

[5] = IUF_NPC2-5_cytotoxicity_72hr: Cytotoxicity Assessment at 72 hours in the Leibniz Research Institute for Environmental Medicine (IUF) Neural Progenitor Cell Migration and Differentiation Assay for Cytotoxicity (NPC2-5) (AID 2284306; active = hit-call score of the fitted dose curve at least 0.9, where 1 is the maximum;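 note: LDH release into supernatant measured by resorufin fluorescence marking membrane damage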)
In short: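 Membrane integrity loss was scored from fluorescence (RFU) of resorufin generated by LDH in culture supernatant, 72 h after dosing. Differentiating human progenitor spheres received seven serial compound concentrations alongside a solvent control.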

[6] = IUF_NPC2-5_cytotoxicity_120hr: Cytotoxicity Assessment at 120 hours in the Leibniz Research Institute for Environmental Medicine (IUF) Neural Progenitor Cell Migration and Differentiation Assay (NPC2-5) (AID 2284307; active = hit-call score of the fitted dose curve at least 0.9, where 1 is the maximum;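 for AC50: LDH released into supernatant as membrane damage marker via resorufin fluorescence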)
In short: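 Membrane-integrity loss measured as LDH activity in medium supernatant via resazurin-to-resorufin fluorescence after 120 h exposure. hNPC spheres from GW 16-19 fetal cortex differentiated on poly-D-lysine/laminin, 37C, medium half-refreshed day 3; seven concentrations, DMSO max 0.1%.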

[7] = IUF_NPC2-5_cell_number_120hr: Cell Number Assessment at 120 hours in the Leibniz Research Institute for Environmental Medicine (IUF) Neural Progenitor Cell Migration and Differentiation Assay (NPC2-5) (AID 2284308);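 note: count of Hoechst-stained nuclei in migration zone around plated human neural progenitor spheres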
In short: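 Counting of all Hoechst-stained nuclei in the migration area at 120 h, versus DMSO control. Primary hNPC spheres differentiated on poly-D-lysine/laminin in N2 medium at 37C, dosed from day 0 (7 concentrations, DMSO ≤0.1%), half-refed day 3.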

[8] = IUF_NPC2-5_viability_120hr: Viability Assessment at 120 hours in the Leibniz Research Institute for Environmental Medicine (IUF) Neural Progenitor Cell Migration and Differentiation Assay (NPC2-5) (AID 2284312)
In short: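 Alamar blue resorufin fluorescence read after 5 days of differentiation, with compound present from day 0 and replenished at day 3. Primary hNPC spheres on laminin-coated plates, 37C; seven concentrations plus solvent control, fitted against DMSO.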

[9] = VALA_TUBHUV_Agonist_CellCount: Viability Assessment in the VALA Sciences human Umbilical Vein Endothelial Tubule Formation (TUBHUV) Agonism Assay (AID 2284309; active = hit-call score of the fitted dose curve at least 0.9, where 1 is the maximum)
In short: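 HUVEC co-cultured 1:3 with HDF for 3 days in 10 ng/ml VEGF, then compounds added in VEGF medium for a further 3 days (72 h). Nuclear-stain/CD31 imaging cell count. Positive-direction fit versus 0.1% DMSO vehicle.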

[10] = VALA_TUBHUV_Antagonist_CellCount: Viability Assessment in the VALA Sciences human Umbilical Vein Endothelial Tubule Formation (TUBHUV) Antagonism Assay (AID 2284310; active = hit-call score of the fitted dose curve at least 0.9, where 1 is the maximum)
In short: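 HUVEC co-cultured with HDF (1:3) 3 days in 10 ng/ml VEGF, then 3 days with compounds in VEGF medium. Fixed, nuclear stain and CD31 immunofluorescence, imaged; cell counts fitted versus 0.1% DMSO, loss of signal read as lower viability.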

[11] = read-out: E-selectin (Homo sapiens) (UniProt P16581); assay: BSK_IMphg_ESelectin: BioMAP Diversity Plus: IMphg Assay for Eselectin Biomarker Activity (AID 2284291); settings: primary human endothelial cells with macrophages
In short: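 Human venular endothelial cell–macrophage co-culture, E-selectin measured by ELISA 24 h after chemical dosing. Signal fitted in the positive direction against DMSO as negative control and baseline.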

[12] = BSK_IMphg_SRB: Viability Assessment in the BioMAP Diversity Plus: IMphg Assay (AID 2284292); settings: primary human endothelial cells with macrophages;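 note: measured one day after compound addition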
In short: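 Human venular endothelial cells with macrophages, 24 h after chemical dosing; total protein by 0.1% SRB staining after 10% TCA fixation, read at 560 nm. Positive-direction fitting versus DMSO baseline.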

[13] = read-out: Macrophage colony-stimulating factor (MCSF), CSF1 (gene 1435); assay: BSK_IMphg_MCSF: BioMAP Diversity Plus: IMphg Assay for Macrophage colony-stimulating factor (MCSF) Biomarker Activity (AID 2284293); settings: primary human endothelial cells with macrophages
In short: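 Co-culture of human venular endothelial cells and macrophages, 24 hours of chemical exposure. M-CSF quantified by ELISA, with parallel SRB total-protein staining for cytotoxicity; activity fitted relative to DMSO.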

[14] = read-out: Interleukin-10 (IL10), IL10 (gene 3586); assay: BSK_IMphg_IL10: BioMAP Diversity Plus: IMphg Assay for Interleukin-10 (IL10) Biomarker Activity (AID 2284294); settings: primary human endothelial cells with macrophages
In short: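 Human venular endothelial cells cocultured with macrophages, dosed 24 h; IL-10 measured by ELISA, activity relative to DMSO. Cytotoxicity assessed in parallel cultures by sulforhodamine B total-protein staining.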

[15] = BSK_IMphg_SRB.Mphg: Macrophage Viability Assessment in the BioMAP Diversity Plus: IMphg Assay (AID 2284295); settings: primary human endothelial cells with macrophages
In short: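 Venular endothelial cells co-cultured with macrophages, read 24 h after dosing. Total protein measured by 0.1% SRB staining after 10% TCA fixation, absorbance at 560 nm. Fitted in positive direction against DMSO baseline.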

[16] = read-out: Thrombomodulin, THBD (gene 7056); assay: BSK_LPS_Thrombomodulin: BioMAP Diversity Plus: LPS Assay for Thrombomodulin Biomarker Activity (AID 2284296); settings: primary human HUVEC with PBMC
In short: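 Human umbilical vein endothelial cells co-cultured with PBMC and stimulated with LPS; cell-surface thrombomodulin measured by ELISA 24 hours after compound. Gain or loss versus DMSO; cytotoxicity checked by SRB staining in parallel cultures.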

CD69, CD69 (gene 969) = assay: BSK_LPS_CD69: BioMAP Diversity Plus: LPS Assay for CD69 Biomarker Activity (AID 2284303); settings: primary human HUVEC with PBMC
In short: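 Human umbilical vein endothelial cells co-cultured with PBMC under LPS stimulation, chemical exposure 24 h; cell-surface CD69 measured by ELISA and fitted in the positive direction versus DMSO.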

[17] = VALA_TUBIPS_Agonist_TubuleLength: VALA Sciences human iPS-derived Endothelial Tubule Formation (TUBIPS) Agonism Assay (AID 2284311; active = hit-call score of the fitted dose curve at least 0.9, where 1 is the maximum)
In short: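 Human iPS-derived endothelial cells were exposed to compound for 72 h. Tubule formation was imaged by high-content fluorescence and scored as gain of signal relative to DMSO vehicle (agonist mode).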

[18] = VALA_TUBIPS_Antagonist_TubuleLength: VALA Sciences human iPS-derived Endothelial Tubule Formation (TUBIPS) Antagonist Assay (AID 2284313; active = hit-call score of the fitted dose curve at least 0.9, where 1 is the maximum)
In short: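 Cells grown 3 days with 10 ng/ml VEGF, then exposed to compounds in VEGF medium for another 3 days. After fixation, nuclear stain and CD31 immunofluorescence imaging gave mean total tubule length against 0.1% DMSO; suramin (100 uM) inhibition control.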

[19] = VALA_MIGHUV2_WoundArea: VALA Sciences human Umbilical Vein Endothelial Cell Migration (MIGHUV) Assay, Area of Scratch Wound after Recovery (AID 2284316; active = hit-call score of the fitted dose curve at least 0.9, where 1 is the maximum)
In short: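 HUVEC seeded at 9000 cells/well, scratched after 24 h; test chemical added within 30 min, 6-point concentration response in triplicate (0.1% DMSO vehicle). After 24 h wound recovery, cells fixed and Hoechst-stained nuclei in wound area imaged; Cytochalasin D reference control.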

Measured: AC50

E-selectin (Homo sapiens), sequence (P16581 whole entry, looked up): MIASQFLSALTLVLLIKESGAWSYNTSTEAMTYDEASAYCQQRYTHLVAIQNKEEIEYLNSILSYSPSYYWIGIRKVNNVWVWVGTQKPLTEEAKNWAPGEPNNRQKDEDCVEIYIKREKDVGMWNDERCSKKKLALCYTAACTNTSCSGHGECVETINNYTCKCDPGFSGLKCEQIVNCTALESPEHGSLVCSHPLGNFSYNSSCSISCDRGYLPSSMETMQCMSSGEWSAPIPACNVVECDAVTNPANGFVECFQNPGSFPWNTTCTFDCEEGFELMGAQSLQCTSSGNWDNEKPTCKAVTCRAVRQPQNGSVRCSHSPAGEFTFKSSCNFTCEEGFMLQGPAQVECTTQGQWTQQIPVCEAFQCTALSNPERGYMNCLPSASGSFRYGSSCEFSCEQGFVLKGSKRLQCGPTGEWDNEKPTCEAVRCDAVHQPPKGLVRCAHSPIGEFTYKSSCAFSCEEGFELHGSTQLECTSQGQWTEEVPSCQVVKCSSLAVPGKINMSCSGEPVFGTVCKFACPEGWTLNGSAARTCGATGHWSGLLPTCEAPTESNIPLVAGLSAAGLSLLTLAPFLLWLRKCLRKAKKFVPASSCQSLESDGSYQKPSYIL

CC(C)N(C(=O)COc1nnc(C(F)(F)F)s1)c1ccc(F)cc1
inactive: [1] | [2] | [3] | [4] | [5] | [7] | [8]
active: [6] 0.0343 µM

CCC(C)(C)C(=O)OC1=C(c2ccc(Cl)cc2Cl)C(=O)OC12CCCCC2
inactive: [1] | [2] | [4] | [5] | [6] | [7] | [8]

CC1(c2ccc(Oc3ccccc3)cc2)OC(=O)N(Nc2ccccc2)C1=O (stereo not given)
active: [3] 1.61 µM
inactive: [1] | [2] | [4] | [5] | [6] | [7] | [8]

O=[N+]([O-])/N=C1\NCCN1Cc1ccc(Cl)nc1
inactive: [1] | [2] | [3] | [4] | [5] | [6] | [7] | [8]

CC[C@H](C)[C@H]1O[C@]2(C=C[C@@H]1C)C[C@@H]1C[C@@H](C/C=C(\C)[C@@H](O[C@H]3C[C@H](OC)[C@@H](O[C@H]4C[C@H](OC)[C@@H](O)[C@H](C)O4)[C@H](C)O3)[C@@H](C)/C=C/C=C3\CO[C@@H]4[C@H](O)C(C)=C[C@@H](C(=O)O1)[C@]34O)O2 (tested in a mixture with another compound)
inactive: [1] | [4]
active: [2] 7.61 µM | [3] 0.444 µM | [5] 7.55 µM | [6] 6.89 µM | [7] 7.63 µM | [8] 8.02 µM

CC1(C)C(C=C(Cl)Cl)C1C(=O)OC(C#N)c1ccc(F)c(Oc2ccccc2)c1 (stereo not given)
inactive: [1] | [2] | [4] | [5] | [6] | [7] | [8]
active: [3] 0.227 µM

O=C(O)COc1ccc(Cl)cc1Cl
inactive: [1] | [2] | [5] | [6] | [7] | [8]

Oc1cc(Cl)ccc1Oc1ccc(Cl)cc1Cl
inactive: [9] | [10]

CNC(=O)CSP(=S)(OC)OC
inactive: [1] | [2] | [3] | [4] | [5] | [6] | [7] | [8]

O=S(=O)(O)C(F)(F)C(F)(F)C(F)(F)C(F)(F)C(F)(F)C(F)(F)C(F)(F)C(F)(F)F
active: [11] 30 µM and 38.2 µM | [14] 45.3 µM [middle of 4 runs] | [2] 0.362 µM | [5] 79.3 µM | [6] 62.4 µM | [7] 73 µM
inactive: [12] | [13] | [15] | [16] | [1] | [2] | CD69, CD69 (gene 969) | [3] | [6] | [7] | [9] | [17] | [8] | [18] | [19]

COP(=S)(OC)Oc1ccc([N+](=O)[O-])cc1
inactive: [1] | [2] | [3] | [4] | [5] | [6] | [7] | [8]

COP(=O)(OC)OC=C(Cl)Cl
inactive: [5]
active: [1] 53.3 µM | [2] 13.5 µM | [4] 13.3 µM | [6] 89 µM | [7] 15 µM | [8] 29.7 µM

O=C(O)C(F)(F)C(F)(F)C(F)(F)C(F)(F)C(F)(F)C(F)(F)C(F)(F)F
inactive: [11] | [12] | [13] | [14] | [15] | [16] | [1] | [2] | CD69, CD69 (gene 969) | [3] | [4] | [5] | [6] | [7] | [8]
active: [14] 30 µM | [16] 0.609 µM | CD69, CD69 (gene 969) 220 nM and 30 µM

O=S1OCC2C(CO1)C1(Cl)C(Cl)=C(Cl)C2(Cl)C1(Cl)Cl (stereo not given)
inactive: [1] | [2] | [4] | [5] | [6] | [7] | [8]
active: [3] 2.92 µM
